# Records with an inconclusive call do not appear. The source made the active and inactive calls. Calls follow the shape of the dose curve; as a rule, active = well fitted cell-killing curve with a large enough effect; inconclusive = small, poorly fitted or top-dose-only effect; inactive = no such curve, though single readings can be large or run the other way.
# Assay: qHTS of pediatric cancer cell lines to identify multiple opportunities for drug repurposing: Confirmatory screen for U-2 OS cells (AID 1347122); also: nearly all actives have a fitted effect of over 65% in size
# Settings: U-2 OS osteosarcoma cell viability; series mostly up to 45.9 µM
# Method in brief: (§1)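 Cells (500-1,000/well) in growth media were settled 5 h at 37 degrees C, then given compounds for 48 h. Viability was read as CellTiter-Glo luminescence. Primary runs used MIPE at 11 points (0.78 nM-46 µM) and NPC at 8 points (0.59 nM-46 µM); follow-ups used 11 points.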
# Potency is read from the fitted curve at half-maximal effect.
row,SMILES,Potency
1,NC(=O)c1cccc2cn(-c3ccc([C@@H]4CCCNC4)cc3)nc12,inactive
2,CC(=O)Nc1nc(C)c(-c2ccc(Cl)c(S(=O)(=O)NCCO)c2)s1,14.7 µM (active)
3,CN(c1ncccc1CNc1nc(Nc2ccc3c(c2)CC(=O)N3)ncc1C(F)(F)F)S(C)(=O)=O,7.37 µM (active)
4,COc1cc2c(NC3CCN(C(C)C)CC3)nc(C3CCCCC3)nc2cc1OCCCN1CCCC1,inactive
5,O=c1[nH]nc(Sc2ncc([N+](=O)[O-])s2)n1-c1ccc2c(c1)OCCO2,9.27 µM (active)
6,COc1c(OCCCN2CCOCC2)ccc2c3n(c(=NC(=O)c4cnc(N)nc4)nc12)CCN3,inactive
7,Cc1cn2c(-c3cn[nH]c3)cnc2c(Nc2ccc(C(=O)N3CCNCC3)cc2F)n1,inactive
8,O=C(NC1CCNCC1)c1[nH]ncc1NC(=O)c1c(Cl)cccc1Cl,1.85 µM (active)
9,CC(C)CC(=O)Nc1n[nH]c2c1CN(C(=O)C1CCN(C)CC1)C2(C)C,16.5 µM (active)
10,CNC(=O)c1c(F)cccc1Nc1nc(Nc2cc3c(cc2OC)CCN3C(=O)CN(C)C)nc2[nH]ccc12,0.928 µM (active)
11,Cc1ccc(-c2ncn(-c3ccc(Nc4nccc(-c5cccc(N6CCOCC6)c5)n4)cc3)n2)cn1,0.24 µM (active)
12,Cc1nc(Nc2n[nH]c3c2CN(C(=O)N[C@H](CN(C)C)c2ccccc2)C3(C)C)c2sccc2n1,inactive
13,COc1cccc(-c2ccc(NC(=O)C3=C(C(=O)O)CCC3)c(F)c2)c1,14.7 µM (active)
14,Nc1ccn([C@@H]2O[C@H](CO)[C@H](O)C2(F)F)c(=O)n1,inactive
15,CC(C)(C)OC(=O)Nc1ccc(-c2cc(C(=O)NCCCCCCC(=O)NO)no2)cc1,1.47 µM (active)
16,CN1CC[C@@H](c2c(O)cc(O)c3c(=O)cc(-c4ccccc4Cl)oc23)[C@@H](O)C1,0.329 µM (active)

# Assay: qHTS of pediatric cancer cell lines to identify multiple opportunities for drug repurposing: Confirmatory screen for Rh41 cells (AID 1347123);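 also: 48 h compound exposure; nearly all actives have a fitted effect of over 60% in size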
# Settings: Rh41 rhabdomyosarcoma cells, viability/cytotoxicity qHTS; series mostly up to 45.9 µM
# Method in brief: as §1
row,SMILES,Potency
1,COCCn1c2c([n+](Cc3cnccn3)c1C)C(=O)c1ccccc1C2=O,0.0185 µM (active)
2,O=C(C=Cc1cccc(S(=O)(=O)Nc2ccccc2)c1)NO,5.37 µM (active)
3,Cc1ccc(C(=O)Nc2ccc(CN3CCN(C)CC3)c(C(F)(F)F)c2)cc1C#Cc1cnc2cccnn12,0.585 µM (active)
4,CNC(=O)c1nn(C)c2c1C(C)(C)Cc1cnc(Nc3ccc(N4CCN(C)CC4)cc3)nc1-2,3.29 µM (active)
5,Nc1ccccc1NC(=O)c1ccc(CNC(=O)OCc2cccnc2)cc1,2.4 µM (active)
6,CC(=O)Nc1nc(C)c(-c2ccc(Cl)c(S(=O)(=O)NCCO)c2)s1,5.85 µM (active)
7,CN(c1ncccc1CNc1nc(Nc2ccc3c(c2)CC(=O)N3)ncc1C(F)(F)F)S(C)(=O)=O,3.69 µM (active)
8,CC(C)c1cc(C(=O)N2Cc3ccc(CN4CCN(C)CC4)cc3C2)c(O)cc1O,0.585 µM (active)
9,O=c1[nH]nc(Sc2ncc([N+](=O)[O-])s2)n1-c1ccc2c(c1)OCCO2,10.4 µM (active)
10,Nc1cc(C(F)(F)F)c(-c2cc(N3CCOCC3)nc(N3CCOCC3)n2)cn1,5.85 µM (active)
11,COc1ccc(-n2nc(C(N)=O)c3c2C(=O)N(c2ccc(N4CCCCC4=O)cc2)CC3)cc1,0.233 µM (active)
12,C=CC(=O)Nc1cc2c(Nc3ccc(F)c(Cl)c3)ncnc2cc1C#CC(C)(C)N1CCN(C)CC1,2.69 µM (active)
13,Cc1cn2c(-c3cn[nH]c3)cnc2c(Nc2ccc(C(=O)N3CCNCC3)cc2F)n1,5.85 µM (active)
14,O=C(NC1CCNCC1)c1[nH]ncc1NC(=O)c1c(Cl)cccc1Cl,1.17 µM (active)
15,CCNC(=O)Nc1ccc2ncc(Nc3ccc(C)cc3)nc2n1,inactive
16,CC(C)(C)c1cnc(CSc2cnc(NC(=O)C3CCNCC3)s2)o1,0.329 µM (active)
17,C=CC(=O)Nc1cccc(Oc2nc(Nc3ccc(N4CCN(C)CC4)cc3OC)ncc2Cl)c1,16.5 µM (active)
18,CC(C)CC(=O)Nc1n[nH]c2c1CN(C(=O)C1CCN(C)CC1)C2(C)C,1.31 µM (active)
19,CNC(=O)c1c(F)cccc1Nc1nc(Nc2cc3c(cc2OC)CCN3C(=O)CN(C)C)nc2[nH]ccc12,0.414 µM (active)
20,Cc1ccc(-c2ncn(-c3ccc(Nc4nccc(-c5cccc(N6CCOCC6)c5)n4)cc3)n2)cn1,0.151 µM (active)
21,CCn1cc(-c2ccnc3[nH]c(-c4cccc(CN(C)C)c4)cc23)c(-c2ccc(NC(=O)N(C)C)cc2)n1,1.85 µM (active)
22,Cc1cc(N2CCOCC2)cc2[nH]c(-c3c(NC[C@@H](O)c4cccc(Cl)c4)cc[nH]c3=O)nc12,0.657 µM (active)
23,O=C(O)c1ccc2cc(-c3ccc(O)c(C45CC6CC(CC(C6)C4)C5)c3)ccc2c1,3.29 µM (active)
24,Cc1nc(Nc2n[nH]c3c2CN(C(=O)N[C@H](CN(C)C)c2ccccc2)C3(C)C)c2sccc2n1,inactive
25,CCn1nnc2c(N3CCOCC3)nc(-c3ccc(NC(=O)Nc4ccc(C(=O)N5CCN(C)CC5)cc4)cc3)nc21,0.522 µM (active)
26,C=CCn1c(=O)c2cnc(Nc3ccc(N4CCN(C)CC4)cc3)nc2n1-c1cccc(C(C)(C)O)n1,1.17 µM (active)
27,Nc1ccn([C@@H]2O[C@H](CO)[C@H](O)C2(F)F)c(=O)n1,0.0522 µM (active)
28,CC(C)(C)OC(=O)Nc1ccc(-c2cc(C(=O)NCCCCCCC(=O)NO)no2)cc1,1.85 µM (active)
29,Cc1cc(Nc2ncnc3ccc(-c4ccc(CNCCS(C)(=O)=O)o4)cc23)ccc1Oc1ccn2ncnc2c1,2.33 µM (active)
30,CN1CC[C@@H](c2c(O)cc(O)c3c(=O)cc(-c4ccccc4Cl)oc23)[C@@H](O)C1,0.369 µM (active)

# Reference: PubChem BioAssay (NCATS)
